PubChem BioAssay (NCATS)
Results filed as inconclusive are left out. Calls of active or inactive are those of the source. Unless noted, the call rests on the fitted dose curve; in most records, active means well fitted curve in the direction sought with a large enough effect; inconclusive means small, poorly fitted or top-dose-only effect, or another doubt; inactive means no such curve, though single readings can be large; an effect the other way counts as inactive or inconclusive. Numbered stars: 1 amine (or outer) side, 2 acyl side, 3 side chain; on linkers, the order of the positions; unused ones are H or OH. Bridge positions count the residues as written; N and C are the ends. Square brackets hold non-standard residues; d marks the D form. Peptide text beside a SMILES is read from it. I, II: the chains in the order shown. Actinocin(9to1) = Cc1c2oc3c(C)ccc(C(=O)[*:1])c3nc-2c(C(=O)[*:2])c(N)c1=O; aThr = C[C@H](O)[C@H](N)C(=O)O; NMeV = CN[C@H](C(=O)O)C(C)C; Sar = CNCC(=O)O

Legend:
[1] = molecular target: Furin (Homo sapiens) (UniProt P09958); experiment: Furin counterscreen qHTS for Zika virus inhibitors (AID 1347149); further: nearly all actives have a fitted effect of over 70% in size; further: potency means the concentration at half of the fitted maximal effect
Chain of Furin (Homo sapiens) (P09958 whole entry, looked up): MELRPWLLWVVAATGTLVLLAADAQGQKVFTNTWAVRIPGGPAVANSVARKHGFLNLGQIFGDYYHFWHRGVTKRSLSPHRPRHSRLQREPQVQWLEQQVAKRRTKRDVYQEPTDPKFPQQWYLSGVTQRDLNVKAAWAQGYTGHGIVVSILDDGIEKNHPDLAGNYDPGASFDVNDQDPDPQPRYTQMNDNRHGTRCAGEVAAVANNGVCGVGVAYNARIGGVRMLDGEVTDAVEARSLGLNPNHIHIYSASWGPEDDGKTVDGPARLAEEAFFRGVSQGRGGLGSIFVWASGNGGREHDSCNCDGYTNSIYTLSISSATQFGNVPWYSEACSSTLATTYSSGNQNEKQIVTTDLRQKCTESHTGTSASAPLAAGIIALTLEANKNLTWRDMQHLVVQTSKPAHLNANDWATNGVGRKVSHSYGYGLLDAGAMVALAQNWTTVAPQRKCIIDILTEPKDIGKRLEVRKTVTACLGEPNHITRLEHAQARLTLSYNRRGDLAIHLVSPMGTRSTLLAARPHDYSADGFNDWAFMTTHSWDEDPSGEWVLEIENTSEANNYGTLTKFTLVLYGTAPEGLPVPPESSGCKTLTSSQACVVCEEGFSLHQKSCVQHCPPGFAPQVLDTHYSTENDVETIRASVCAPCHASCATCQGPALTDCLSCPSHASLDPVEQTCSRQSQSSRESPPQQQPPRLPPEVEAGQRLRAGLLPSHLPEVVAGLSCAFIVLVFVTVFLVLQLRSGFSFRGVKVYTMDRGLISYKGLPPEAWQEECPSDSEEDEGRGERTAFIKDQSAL
How it was run: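 Fluorogenic cleavage of BOC-RVRR-AMC (2 microM final, Km ~15 µM) was monitored (ex 340, em 450 nm) at 37C after 15 min RT preincubation of 5 nM furin with compounds in HEPES pH 7.0 buffer with CaCl2 and Triton X-100. Percent inhibition was fitted to a 4-parameter Hill curve.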

[2] = tested on: Zika virus NS2B-NS3 protease (unlinked); experiment: Optimization of GU AMC qHTS for Zika virus inhibitors: Unlinked NS2B-NS3 protease assay (AID 1347151); further: nearly all actives have a fitted effect of over 80% in size; further: potency means the concentration at half of the fitted maximal effect
How it was run: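 Noncovalent NS2B hydrophilic domain–NS3 protease complex (25 nM final) in 10 mM Tris-HCl pH 8.0, 0.01% Tween 20; AMC substrate, room temperature 15 min (~20% conversion); fluorescence change normalized, 4-parameter Hill fit.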

[3] = Vero cells viability qHTS for Zika virus inhibitors (AID 1347167)
How it was run: (§1)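 Cells seeded at 2.5 x 10^5 cells/mL in DMEM with 4% FBS and attached overnight at 37 degrees C, then exposed to compound for 24 to 48 hours. Viability read as ATP content by CellTiter Glo luminescence.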

[4] = HepG2 cells viability qHTS for Zika virus inhibitors (AID 1347168); further: potency means the concentration at half of the fitted maximal effect
How it was run: as §1

[5] = Tertiary RLuc qRT-PCR qHTS assay for Zika virus inhibitors (AID 1347169); further: nearly all actives have a fitted effect of over 55% in size; further: potency means the concentration at half of the fitted maximal effect
How it was run: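 Vero cells (1,000/well) infected with recombinant ZIKV-RLuc (Cambodian) at MOI 1-2 after compound addition, 48-72 hrs at 37 degrees C. Live-cell Renilla luciferase substrate added; luminescence read after 1-1.5 hrs.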

[6] = tested on: Zika virus NS2B-NS3 protease (linked); experiment: 384 well plate NINDS AMC confirmatory qHTS for Zika virus inhibitors (AID 1347163); further: potency means the concentration at half of the fitted maximal effect; nearly all actives have a fitted effect of over 50% in size
How it was run: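 Linked NS2B-NS3 protease (final 5 nM, 30 nM or 60 nM) was preincubated with compounds (final up to 1 mM) for ~15 minutes. Ac-VKTGKR-AMC substrate (final 30 microM) then reacted for 25 minutes at room temperature in the dark. Fluorescence (ex 355/em 460 nm) was normalized to no-enzyme and no-inhibitor controls.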

[7] = tested on: Zika virus NS2B-NS3 protease (linked construct); experiment: 384 well plate NINDS Rhodamine confirmatory qHTS for Zika virus inhibitors (AID 1347164);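 further: fluorescence from protease cleavage of Ac-LKRR-rhodamine 110 substrate; nearly all actives have a fitted effect of over 65% in size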; further: potency means the concentration at half of the fitted maximal effect
How it was run: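 Linked NS2B-NS3 protease (final 5, 30 or 60 nM) preincubated ~15 minutes with compounds, then 10 microM Ac-LKRR-Rhodamine 110 added. Fluorescence (485/538 nm) read after 25 minutes at room temperature, normalized to no-enzyme and no-inhibitor controls.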

[8] = tested on: Zika virus NS2B-NS3 protease (linked construct); experiment: Confirmatory screen NINDS AMC qHTS for Zika virus inhibitors (AID 1347152); further: nearly all actives have a fitted effect of over 70% in size; further: potency means the concentration at half of the fitted maximal effect
How it was run: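 Linked NS2B-NS3 protease, 1 nM, in 10 mM Tris-HCl pH 8.0, 0.01% Tween 20; compounds preincubated 15 min at room temperature. Nle-KRR-AMC 10 microM (Km 18.3 µM); 15-min fluorescence change (340/450 nm) fitted to 4-parameter Hill.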

[9] = tested on: Zika virus NS2B-NS3 protease (unlinked complex); experiment: Confirmatory screen GU AMC qHTS for Zika virus inhibitors (AID 1347153); further: nearly all actives have a fitted effect of over 70% in size
How it was run: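 Unlinked NS2B-NS3 complex (25 nM) in 10 mM Tris-HCl pH 8.0, 0.01% Tween 20 preincubated 15 min with compound, then 10 microM Bz-Nle-KRR-AMC (Km 18.3 µM). Fluorescence change over 15 min, normalized, Hill-fitted.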

[10] = tested on: Zika virus NS2B-NS3 protease; experiment: Primary screen GU AMC qHTS for Zika virus inhibitors (AID 1347154); further: nearly all actives have a fitted effect of over 70% in size; further: potency means the concentration at half of the fitted maximal effect
How it was run: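 Unlinked Zika NS2B hydrophilic domain–NS3 protease complex at 25 nM in 10 mM Tris-HCl pH 8.0, 0.01% Tween 20, with an AMC peptide substrate. Fluorescence change (340/450 nm) over 15 min at room temperature, normalized to controls, fitted to 4-parameter Hill.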

[11] = Primary qHTS for small molecule stabilizers of the endoplasmic reticulum resident proteome: Secreted ER Calcium Modulated Protein (SERCaMP) assay (AID 1508630)
How it was run: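 GLuc-SERCaMP-expressing SH-SY5Y cells, pretreated 16 h with compound, are challenged with thapsigargin to empty ER calcium stores; after 4 h, coelenterazine is added directly to the medium and luminescence is imaged.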

[12] = molecular target: Cytochrome P450 1A2 (Homo sapiens) (UniProt P05177); experiment: p450-cyp1a2 (AID 410; calls by dose curve)
Chain of Cytochrome P450 1A2 (Homo sapiens) (P05177 whole entry, looked up): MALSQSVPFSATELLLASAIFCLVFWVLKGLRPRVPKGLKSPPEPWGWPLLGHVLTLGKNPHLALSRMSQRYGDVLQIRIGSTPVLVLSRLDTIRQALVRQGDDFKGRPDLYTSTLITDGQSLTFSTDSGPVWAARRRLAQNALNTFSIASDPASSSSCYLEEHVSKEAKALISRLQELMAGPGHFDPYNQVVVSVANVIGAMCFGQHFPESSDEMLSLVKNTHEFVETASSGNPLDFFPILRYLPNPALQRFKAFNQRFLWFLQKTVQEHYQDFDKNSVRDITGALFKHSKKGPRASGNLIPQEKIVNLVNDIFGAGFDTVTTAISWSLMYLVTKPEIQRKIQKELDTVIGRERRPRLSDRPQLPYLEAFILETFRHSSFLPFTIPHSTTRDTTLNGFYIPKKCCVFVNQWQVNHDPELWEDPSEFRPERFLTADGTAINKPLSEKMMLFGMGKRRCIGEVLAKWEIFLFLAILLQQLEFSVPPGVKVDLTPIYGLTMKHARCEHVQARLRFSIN
How it was run: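 20nM CYP1A2 with 100uM Luciferin-ME (at Km) in 100mM KPO4; compound preincubated 10 min, NADPH regeneration added, 60 min at room temperature. Luciferin quantified by luminescence after detection reagent; normalized to 57 uM furafylline.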

[13] = molecular target: Glucocorticoid receptor (Homo sapiens) (UniProt P04150); experiment: GR-GFP Redistribution (AID 450;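 active means compounds whose dose series gives a full or clear partial fitted curve of increased nuclear translocation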; further: potency means the concentration at half of the fitted maximal effect); details: U2OS GR-GFP nuclear translocation, laser cytometry, 2 h
Chain of Glucocorticoid receptor (Homo sapiens) (P04150 whole entry, looked up, the tested form may be a part): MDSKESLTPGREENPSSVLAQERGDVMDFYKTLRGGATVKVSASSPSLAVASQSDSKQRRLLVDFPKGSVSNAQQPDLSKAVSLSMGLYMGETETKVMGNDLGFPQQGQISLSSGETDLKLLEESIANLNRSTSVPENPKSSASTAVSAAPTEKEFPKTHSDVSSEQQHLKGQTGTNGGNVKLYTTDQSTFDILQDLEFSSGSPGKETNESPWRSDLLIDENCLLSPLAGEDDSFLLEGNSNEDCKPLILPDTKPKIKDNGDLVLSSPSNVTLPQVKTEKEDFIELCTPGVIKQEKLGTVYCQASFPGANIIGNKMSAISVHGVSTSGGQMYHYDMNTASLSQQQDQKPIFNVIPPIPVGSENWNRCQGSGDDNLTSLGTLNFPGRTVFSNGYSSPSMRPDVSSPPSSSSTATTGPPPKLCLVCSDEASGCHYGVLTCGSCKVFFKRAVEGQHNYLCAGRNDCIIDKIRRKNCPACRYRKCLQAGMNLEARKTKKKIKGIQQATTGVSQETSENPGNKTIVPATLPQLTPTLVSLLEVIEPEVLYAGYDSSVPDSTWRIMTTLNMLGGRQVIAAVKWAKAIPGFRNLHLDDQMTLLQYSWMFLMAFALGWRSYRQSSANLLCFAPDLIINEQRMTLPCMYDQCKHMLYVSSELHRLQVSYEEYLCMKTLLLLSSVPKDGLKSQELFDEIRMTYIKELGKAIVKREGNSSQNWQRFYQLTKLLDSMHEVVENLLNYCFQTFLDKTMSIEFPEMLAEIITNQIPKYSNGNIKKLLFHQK

[14] = molecular target: Glucocorticoid receptor (Homo sapiens) (UniProt P04150); experiment: GR-EFC Redistribution (AID 451; calls by dose curve; further: potency means the concentration at half of the fitted maximal effect); details: CHO-K1 GR-EFC translocation, beta-gal luminescence, 2 h
How it was run: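 CHO-K1 cells expressing nuclear EA and GR-ED fragments of b-gal; compounds titrated up to 46 uM final, 2 h at 37 C. GR nuclear translocation read as complemented b-gal luminescence after 1 h RT detection.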

[15] = molecular target: Mitogen-activated protein kinase 10 (Mus musculus) (UniProt Q61831); experiment: JNK3 AlphaScreen Assay (AID 530; active means well fitted curve in either direction with a large enough effect, not every such curve was filed as active;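 further: kinase came from lysate of stimulated human HepG2 cells; signal reports phosphorylation of biotinylated GST-cJun 1-79 at Ser73 with 10 µM ATP; series mostly up to about 57 µM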)
How it was run: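 Pre-activated (IL-1β/TNFα) JNK3 in HepG2 lysates phosphorylates biotin-GST-cJun(1-79), 10 uM ATP; anti-phospho-cJun(Ser73) AlphaScreen read at room temperature, pH 7.6 Tris buffer. Compounds pre-incubated 15 min as titrations.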

[16] = molecular target: Cytochrome P450 3A4 (Homo sapiens) (UniProt P08684); experiment: qHTS Assay for Activators of Cytochrome P450 3A4 (AID 885); further: nearly all actives have a fitted effect of over 65% in size
Chain of Cytochrome P450 3A4 (Homo sapiens) (P08684 whole entry, looked up): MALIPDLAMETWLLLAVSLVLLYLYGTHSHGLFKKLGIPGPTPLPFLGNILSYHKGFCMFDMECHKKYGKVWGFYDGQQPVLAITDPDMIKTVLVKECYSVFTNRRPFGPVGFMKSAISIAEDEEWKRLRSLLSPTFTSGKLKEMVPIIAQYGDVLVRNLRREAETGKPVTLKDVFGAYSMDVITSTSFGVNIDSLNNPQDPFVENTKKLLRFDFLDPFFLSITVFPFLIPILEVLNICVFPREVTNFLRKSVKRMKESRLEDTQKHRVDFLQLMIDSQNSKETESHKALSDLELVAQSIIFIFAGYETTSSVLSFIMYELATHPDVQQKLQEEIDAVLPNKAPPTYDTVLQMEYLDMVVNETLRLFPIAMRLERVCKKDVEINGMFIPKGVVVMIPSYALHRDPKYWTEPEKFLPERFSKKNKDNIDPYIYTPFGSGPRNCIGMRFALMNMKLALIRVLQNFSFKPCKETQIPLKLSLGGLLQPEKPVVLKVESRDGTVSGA
How it was run: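 Human CYP3A4 (20 nM) with Luciferin-PPXE at 25 uM (its KM) in 200 mM KPO4; 10 min compound preincubation, then NADPH regeneration and 60 min reaction at RT. Luciferin read by luminescence; normalized to 57 uM ketoconazole full inhibition.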

[17] = molecular target: DNA dC->dU-editing enzyme APOBEC-3G (Homo sapiens) (UniProt Q9HC16); experiment: qHTS for inhibitors of Vif-A3G interactions: Validation (AID 588379)
Chain of DNA dC->dU-editing enzyme APOBEC-3G (Homo sapiens) (Q9HC16 whole entry, looked up): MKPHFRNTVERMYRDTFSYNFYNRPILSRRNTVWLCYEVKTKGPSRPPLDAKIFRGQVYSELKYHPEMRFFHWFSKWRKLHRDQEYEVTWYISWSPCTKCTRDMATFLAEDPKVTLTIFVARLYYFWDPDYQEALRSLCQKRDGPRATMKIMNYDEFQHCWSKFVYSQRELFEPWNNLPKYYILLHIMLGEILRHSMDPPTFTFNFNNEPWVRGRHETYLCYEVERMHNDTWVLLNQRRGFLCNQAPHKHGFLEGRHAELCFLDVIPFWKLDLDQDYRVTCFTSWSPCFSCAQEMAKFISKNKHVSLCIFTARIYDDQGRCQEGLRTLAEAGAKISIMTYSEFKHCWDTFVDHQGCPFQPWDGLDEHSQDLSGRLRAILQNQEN
How it was run: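 HeLa cells stably expressing Vif and A3G-eYFP, 700 cells/well, incubated overnight at 37 deg C, then exposed to compound overnight at 37 deg C. Inhibition of Vif-mediated degradation read as increased yellow fluorescence (Ex 488/Em 500-530) by laser-scanning cytometry.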

[18] = molecular target: Cytochrome P450 2D6 (Homo sapiens) (UniProt P10635); experiment: Cytochrome P450 family 2 subfamily D member 6 (CYP2D6) small molecule antagonists: luciferase biochemical (cell-free) qHTS assay (AID 1645840; active means well fitted curve in the direction sought with a large enough effect in the repeat runs; an effect the other way counts as inactive or inconclusive; further: series mostly up to about 57 µM; nearly all actives have a fitted effect of over 55% in size)
Chain of Cytochrome P450 2D6 (Homo sapiens) (P10635 whole entry, looked up): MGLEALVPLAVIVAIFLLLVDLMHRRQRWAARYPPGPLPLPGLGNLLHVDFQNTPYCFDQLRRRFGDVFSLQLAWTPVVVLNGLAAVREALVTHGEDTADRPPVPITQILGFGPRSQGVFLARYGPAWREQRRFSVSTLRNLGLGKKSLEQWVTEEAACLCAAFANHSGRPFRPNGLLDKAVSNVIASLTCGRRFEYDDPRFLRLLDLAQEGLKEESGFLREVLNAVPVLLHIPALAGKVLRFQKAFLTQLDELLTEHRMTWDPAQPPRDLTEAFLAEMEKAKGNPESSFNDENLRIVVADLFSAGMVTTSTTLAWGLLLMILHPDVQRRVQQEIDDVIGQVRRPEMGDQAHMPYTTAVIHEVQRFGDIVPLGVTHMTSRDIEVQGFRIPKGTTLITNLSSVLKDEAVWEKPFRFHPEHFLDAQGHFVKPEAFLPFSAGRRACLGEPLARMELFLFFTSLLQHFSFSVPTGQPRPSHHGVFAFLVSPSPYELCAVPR
How it was run: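 P450-Glo luminescent screen: recombinant CYP2D6 enzyme–proluciferin substrate mix preincubated with compound 10 min at room temperature, then NADPH regeneration added for 1 h at room temperature. Detection reagent added for 20 min; luciferin light read as relative luminescence units.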

[19] = molecular target: Glutathione peroxidase 1 (Homo sapiens) (UniProt P07203); experiment: Primary qHTS Assay for Inhibitors of Recombinant Selenoprotein Glutathione Peroxidase 1 (GPX1) (AID 1845191); further: nearly all actives have a fitted effect of over 65% in size
Chain of Glutathione peroxidase 1 (Homo sapiens) (P07203 whole entry, looked up): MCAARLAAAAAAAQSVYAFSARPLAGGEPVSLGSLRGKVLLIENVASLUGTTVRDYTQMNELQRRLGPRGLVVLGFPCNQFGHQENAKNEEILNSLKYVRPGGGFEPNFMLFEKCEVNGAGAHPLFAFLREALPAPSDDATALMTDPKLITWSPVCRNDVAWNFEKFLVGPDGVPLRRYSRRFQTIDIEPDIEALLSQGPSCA
How it was run: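 GR-coupled assay: compounds preincubated 30 min at room temperature with GPX1, then reaction started with CHP; final 10 nM GPX1, 1 mM GSH, 0.5 mM CHP, 0.5 mM NADPH, 100 nM GR, 0.01% BSA, pH 7.5 Tris buffer. NADPH fluorescence (340/450 nm) read at 0 and 15 min.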

[20] = molecular target: Phospholipid hydroperoxide glutathione peroxidase GPX4 (Homo sapiens) (UniProt P36969); experiment: Primary qHTS Assay for Inhibitors of Recombinant Selenoprotein Glutathione Peroxidase 4 (GPX4) (AID 1845192); details: outcome: dose series up to 50 µM unless noted; further: series mostly up to about 50 µM; nearly all actives have a fitted effect of over 65% in size
Chain of Phospholipid hydroperoxide glutathione peroxidase GPX4 (Homo sapiens) (P36969 whole entry, looked up): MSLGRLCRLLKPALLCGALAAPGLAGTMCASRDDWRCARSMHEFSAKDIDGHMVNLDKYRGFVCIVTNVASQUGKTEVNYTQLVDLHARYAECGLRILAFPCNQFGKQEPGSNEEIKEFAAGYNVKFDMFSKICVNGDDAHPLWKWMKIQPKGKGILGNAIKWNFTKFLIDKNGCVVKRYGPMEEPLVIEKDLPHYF
How it was run: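 GR-coupled assay: recombinant GPX4 preincubated 30 min with compound at room temperature; final 200 nM GPX4, 1 mM GSH, 0.5 mM cumene hydroperoxide, 0.5 mM NADPH, 100 nM GR, 0.01% BSA, pH 7.5 Tris. NADPH fluorescence (340/450 nm) read at 0 and 15 min.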

Measured: Potency

O=C(OCc1cc(=O)n2c3c(sc2n1)CCCC3)c1cccc(NC(=O)c2ccccc2F)c1
active: [1] 59.1 µM

CCOc1ccc(C2C(=O)N(C3CCCCC3)CC(=O)N2Cc2ccc(F)cc2)cc1OC (stereo not given)
inactive: [1] | [2] | [3] | [4]
active: [5] 8.29 µM

CN1CCN(C(=O)CCN2C(=O)/C(=C\c3ccccc3F)SC2=S)CC1
active: [2] 49.4 µM | [6] 251 µM
inactive: [1] | [7] | [3] | [4] | [5]

CCOc1ccc(C(=O)Nc2cccc(C(=O)OCc3cc(=O)n4nc(C5CC5)sc4n3)c2)cc1
active: [1] 52.7 µM

O=C(O)COc1ccc(-c2nccc3c2C(=O)N(Cc2cccc(C(F)(F)F)c2)CC(COc2ccc(OC(F)(F)F)cc2)O3)cc1 (stereo not given)
active: [1] 49.4 µM | [8] 22.1 µM | [9] 22.1 µM | [7] 25.1 µM
inactive: [5]

C[C@H]1O[C@@H](O[C@H]2[C@@H](O)C[C@H](O[C@H]3[C@@H](O)C[C@H](O[C@H]4CC[C@]5(C)C6C[C@@H](O)[C@]7(C)[C@@H](C8=CC(=O)OC8)CC[C@]7(O)C6CC[C@@H]5C4)O[C@@H]3C)O[C@@H]2C)C[C@H](O)[C@@H]1O (stereo not given in full)
inactive: [1] | [2] | [10] | [3] | [11]
active: [5] 0.294 µM

O=C(O)COc1ccc(-c2nccc3c2C(=O)N(Cc2cccc(C(F)(F)F)c2)CC(COc2cccnc2)O3)cc1 (stereo not given)
inactive: [1] | [8] | [9]

Cc1c2oc3c(C)ccc(C(=O)N[C@@H]4C(=O)N[C@@H](C(C)C)C(=O)N5CCC[C@@H]5C(=O)N(C)CC(=O)N(C)[C@@H](C(C)C)C(=O)O[C@H]4C)c3nc-2c(C(=O)N[C@@H]2C(=O)N[C@@H](C(C)C)C(=O)N3CCC[C@@H]3C(=O)N(C)CC(=O)N(C)[C@@H](C(C)C)C(=O)O[C@H]2C)c(N)c1=O (I: [aThr]V[dP][Sar][NMeV] / II: [aThr]V[dP][Sar][NMeV]; ester I:1-I:C, II:1-II:C; linker I:N-II:N via Actinocin(9to1))
active: [2] 27.1 µM
inactive: [12] | [13] > 46 µM | [14] > 46 µM | [15] | [16] | [17] | [1] | [10] | [3] | [4] | [11] | [18]

CC(C)C(NC(=O)C(CCCN=C(N)N)NC(=O)NC(Cc1ccccc1)C(=O)O)C(=O)NC(C=O)CCCN=C(N)N (stereo not given)
active: [1] 11.2 µM

O=C(O)c1ccc(-c2cc(C(F)(F)F)ccc2Cl)cc1
inactive: [1] | [8]

CC(=O)Oc1cc2c(c(C)c1OC(C)=O)CC=C1[C@@]2(C)CC[C@@]2(C)[C@H]3C[C@](C)(C(=O)O)CC[C@]3(C)CC[C@]12C
active: [8] 19.2 µM | [9] 21.5 µM | [10] 13.4 µM | [6] 158 µM | [7] 35.5 µM | [4] 13.1 µM
inactive: [1] | [11]

C[S+](CC[C@H](N)C(=O)O)C[C@H]1O[C@@H](n2cnc3c(N)ncnc32)[C@H](O)[C@H]1O (stereo not given in full)
inactive: [1] | [2] | [3] | [4] | [5] | [19] | [20]

O=C(O)Cn1ccc2cc(OCc3cccc(-c4cccc(C(F)(F)F)c4)c3)cnc21
active: [1] 63.9 µM | [8] 56.9 µM | [9] 40.3 µM | [6] 141 µM | [7] 28.2 µM | [5] 30.2 µM
